Test systems include SK-MEL-2 melanoma; EKVX NSCLC; SN12C renal; UO-31 renal; TK-10 renal; ACHN renal; CAKI-1 renal; A498 renal; CCRF-CEM leukemia; MOLT-4 leukemia.
What all share (assay): NCI-60 one-dose screen, 48 h (100 = growth as untreated, 0 = no growth, -100 = all killed)
Holding throughout (details): 10 µM

Compounds without any hit were thinned out: in the full panel of roughly 83,000, 20% have a hit.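 In brief: 96-well plates, 48 h treatment, single concentration, percent growth endpoint.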 A number with no mark means an inactive call. Activity calls are given as the source filed them. The calls were made as follows: active = growth percent below 10; inactive = the rest.

Turning to `CNS(=O)(=O)Oc1ccc(-c2sc3cc(OS(=O)(=O)NC)ccc3c2C(=O)c2ccc(OCCN3CCCCC3)cc2)cc1`, the growth was 83.7% in the assay on SK-MEL-2 melanoma; 79.6% in the assay on EKVX NSCLC; 79.5% in the assay on SN12C renal; 50.9% in the assay with UO-31 renal; 99.5% with TK-10 renal; 96.8% in the assay with ACHN renal. Moreover, the growth in the assay with CAKI-1 renal is 59.3%; in the assay with A498 renal it was 76.2%; in the assay with CCRF-CEM leukemia, 46.5%; with MOLT-4 leukemia it was 23.2%.
As for `Cc1cc(C)nc(NS(=O)(=O)c2ccc(Nc3nc4nc(NCc5ccccc5)nc(-c5ccc(O)cc5)c4c(=O)[nH]3)cc2)n1`, the growth is 4.65% (active) in the assay on SK-MEL-2 melanoma; 26.7% with EKVX NSCLC; 33.1% in the assay with SN12C renal; 10.9% in the assay with UO-31 renal; 10.3% in the assay with TK-10 renal; 15.6% with ACHN renal. Further, the growth in the assay with CAKI-1 renal is 33.1%; in the assay with A498 renal, 42.5%; in the assay on CCRF-CEM leukemia, 19.6%; with MOLT-4 leukemia it was -1.75% (active).
Regarding `CC(C1=C(CN(C(=O)Cc2cn(-c3ccccc3)nc2-c2ccc(Cl)cc2)C(C)C)Cc2ccccc21)c1ccccn1` (stereo not given), the growth is 53% in the assay with SK-MEL-2 melanoma; 41% in the assay with EKVX NSCLC; 77% with SN12C renal; 27.4% with UO-31 renal; 70.3% in the assay with TK-10 renal; 60.4% in the assay with ACHN renal. The growth with CAKI-1 renal is 40.9%; with A498 renal it was 50.6%; with CCRF-CEM leukemia it was 53.3%; in the assay with MOLT-4 leukemia, 29.3%.
Turning to `OC(CNc1ccnc2cc(Cl)ccc12)CNC1CCCCC1` (stereo not given), the growth with SK-MEL-2 melanoma was 91.8%; in the assay with EKVX NSCLC, 88.1%; with SN12C renal, 85.9%; with UO-31 renal it was 61.2%; in the assay with TK-10 renal, 96.1%; with ACHN renal, 81.8%. Also, the growth was 71.2% in the assay with CAKI-1 renal and 59.6% in the assay with A498 renal.
On to `CC[C@@H]1NC(=O)[C@H]([C@H](O)[C@H](C)C/C=C/c2ccc(CN3C(=O)CCCC3=O)cc2)N(C)C(=O)[C@H](C(C)C)N(C)C(=O)[C@H](CC(C)C)N(C)C(=O)[C@H](CC(C)C)N(C)C(=O)[C@@H](C)NC(=O)[C@H](C)NC(=O)[C@H](CC(C)C)N(C)C(=O)[C@H](C(C)C)NC(=O)[C@H](CC(C)C)N(C)C(=O)CN(C)C1=O`, for which the growth in the assay on SK-MEL-2 melanoma is 38.2%; in the assay on EKVX NSCLC it was 37.4%; in the assay with SN12C renal, 71.1%; in the assay on UO-31 renal, 49.7%; in the assay with TK-10 renal, 39.8%; in the assay on ACHN renal, 40.3%. Besides, the growth in the assay on CAKI-1 renal is 77.3%; in the assay with A498 renal, 4.54% (active); with CCRF-CEM leukemia it was 11.6%; with MOLT-4 leukemia, 21.8%.
As for `COc1ccc(C(=O)CC(CC(=O)c2ccc(OC)cc2)c2c(C)nn(-c3ccccc3)c2Cl)cc1`, the growth in the assay with SK-MEL-2 melanoma is 94.3%; in the assay with EKVX NSCLC, 102%; with SN12C renal, 93.3%; with UO-31 renal, 72.8%; in the assay with TK-10 renal, 103%; with ACHN renal, 90.8%. The growth with CAKI-1 renal was 85.1%; in the assay with A498 renal, 80.8%.
In the case of `Nc1cc(-c2ccc(Cl)cc2)nn1-c1nc2ccccc2nc1Cc1ccccc1`, the growth in the assay with SK-MEL-2 melanoma is 100%; in the assay with EKVX NSCLC, 78.6%; with SN12C renal, 94.1%; with UO-31 renal, 87%; in the assay with TK-10 renal it was 99.2%; with ACHN renal it was 103%. Further, the growth in the assay with CAKI-1 renal was 80.7%.
In the case of `CC(=O)Nc1ccc(CC[C@H]2CCC/C=C/[C@@H]3C[C@H](O)C[C@H]3[C@H](O)/C=C/C(=O)O2)cc1`, the growth in the assay with SK-MEL-2 melanoma was -28.6% (active); in the assay with EKVX NSCLC, 8.89% (active); in the assay on SN12C renal, 5.85% (active); with UO-31 renal it was 6.87% (active); in the assay on TK-10 renal it was -45.5% (active); in the assay on ACHN renal, 4.68% (active). Moreover, the growth in the assay on CAKI-1 renal was 16%; in the assay on A498 renal it was -32.9% (active); with CCRF-CEM leukemia, -4.29% (active); in the assay with MOLT-4 leukemia, -6.82% (active).
As for `COc1ccc(/C=C2\CCCC3=C2N=C2SC(C)=CN2C3c2ccc(OC)cc2)cc1` (stereo not given), the growth with SK-MEL-2 melanoma is 98.6%; in the assay with EKVX NSCLC, 99.4%; with SN12C renal, 104%; in the assay with UO-31 renal, 82.1%; in the assay with TK-10 renal it was 116%; with ACHN renal, 106%. In addition, the growth was 96.4% in the assay with CAKI-1 renal, 76.8% in the assay on A498 renal, 104% with CCRF-CEM leukemia and 103% in the assay with MOLT-4 leukemia.
Turning to `Oc1ccc(/C=N/N=C2c3ccccc3-c3ccccc32)c(O)c1`, the growth in the assay on SK-MEL-2 melanoma is 80.9%; in the assay with EKVX NSCLC it was 78.4%; in the assay on SN12C renal, 56.1%; with UO-31 renal, 56.1%; in the assay with TK-10 renal, 108%; in the assay on ACHN renal, 70.1%. The growth in the assay on CAKI-1 renal was 66.8%; with A498 renal, 95.6%; in the assay with CCRF-CEM leukemia it was 60.4%; in the assay with MOLT-4 leukemia it was 77.9%.
As for `COc1cc(C2CC(c3cc(Cl)c(C)cc3O)=NN2c2ccc(S(N)(=O)=O)cc2)cc(OC)c1OC` (stereo not given), the growth in the assay with SK-MEL-2 melanoma is 37.7%; in the assay on EKVX NSCLC it was 16.9%; with SN12C renal, 13.7%; with UO-31 renal, 4.12% (active); with TK-10 renal, 15.3%; in the assay on ACHN renal, 3.29% (active). The growth in the assay on CAKI-1 renal is 11.4%.
For `N#Cc1ccc(C(=O)CSc2nccc(Nc3ccc(C(=O)O)cc3)n2)cc1`, the growth with SK-MEL-2 melanoma is 106%; in the assay on EKVX NSCLC it was 108%; with SN12C renal it was 103%; in the assay with UO-31 renal, 84.7%; in the assay with TK-10 renal it was 110%; with ACHN renal it was 107%. Further, the growth with CAKI-1 renal was 99.7%; in the assay on A498 renal, 95.7%; in the assay with CCRF-CEM leukemia, 94%; in the assay on MOLT-4 leukemia, 104%.

The values above are taken from PubChem BioAssay (NCI).
